# Source: PubChem BioAssay AID720531 (The Scripps Research Institute Molecular Screening Center, 2013)
# Screen size: about 1,000 compounds; about 270 (27%) were called active. No stated cut-off is given here; in the data, active means inhibition above about 14%; inactive means the rest. Not all results are given here.
# Molecular target: Methyl-CpG-binding domain protein 2 (Homo sapiens) (UniProt Q9UBB5)
# Assay: inhibitors of MBD2 binding to methylated DNA, confirmation, biochemical, TR-FRET, DNA-binding domain, human (AID 720531)
# Settings: TR-FRET MBD2-DBD binding to methylated oligonucleotide; at 4.4 µM; stronger effect = higher value
# Sequence of Methyl-CpG-binding domain protein 2 (Homo sapiens) (Q9UBB5 whole entry, looked up, the tested form may be a part): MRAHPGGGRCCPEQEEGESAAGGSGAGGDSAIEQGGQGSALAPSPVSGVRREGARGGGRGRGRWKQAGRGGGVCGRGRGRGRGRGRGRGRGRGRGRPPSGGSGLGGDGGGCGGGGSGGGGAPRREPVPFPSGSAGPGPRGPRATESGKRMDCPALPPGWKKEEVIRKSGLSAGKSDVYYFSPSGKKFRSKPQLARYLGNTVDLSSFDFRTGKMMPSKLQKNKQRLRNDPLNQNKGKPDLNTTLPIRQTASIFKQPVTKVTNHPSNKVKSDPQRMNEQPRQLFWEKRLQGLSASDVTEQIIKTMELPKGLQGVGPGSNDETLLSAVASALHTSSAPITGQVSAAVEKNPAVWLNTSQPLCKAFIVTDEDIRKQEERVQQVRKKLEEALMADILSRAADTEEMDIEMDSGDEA
row,Compound,inhibition
1,COc1ccc(CNC(=O)c2c[nH]c3c(OC)cc(OC)cc3c2=O)cc1,3.79% (inactive)
2,CCOc1cc(N2CCOCC2)c(OCC)cc1NC(=O)c1cc(C)nc2ccccc12,2.46% (inactive)
3,C=CCN1C(=O)c2ccc(C(=O)N3CCC(C(=O)OCC)CC3)cc2C1=O,4.08% (inactive)
4,CCN(CC)CCOc1ccc2c(c1)C(=NNC(=O)c1ccccn1)c1cc(OCCN(CC)CC)ccc1-2,112% (active)
5,CCOc1ccc(S(=O)(=O)N2CCC(c3ccccc3)CC2)cc1C(=O)O,0.33% (inactive)
6,CN(C(=O)COC(=O)c1cc(-c2ccco2)nc2ccccc12)C1CCS(=O)(=O)C1 (stereo not given),32.3% (active)
7,Cc1c(NS(=O)(=O)c2cc(C(=O)NCCc3ccc(F)cc3)cc(Cl)c2Cl)c(=O)n(-c2ccccc2)n1C,3.66% (inactive)
8,Cc1c(C=O)n(C)n(-c2ccccc2)c1=O,6.3% (inactive)
9,COC(=O)c1cccc(NC(=O)c2cccc(N3C(=O)CCC3=O)c2)c1,1.64% (inactive)
10,COC(=O)c1cn(C)c2ccc(S(=O)(=O)N3CC(C)CC(C)C3)cc2c1=O (stereo not given),6.67% (inactive)
11,CCOc1ccc(-n2c(SCC(=O)Nc3ccc(OC)cc3)nc3sc4c(c3c2=O)CCN(C)C4)cc1,4.44% (inactive)
12,O=C(CC1CCCCC1)Nc1c2c(nn1-c1ccc(F)cc1)CS(=O)(=O)C2,1.28% (inactive)
13,O=C(c1n[nH]c2c1CCC2)N1CCCC(Nc2cccc(F)c2)C1 (stereo not given),3.32% (inactive)
14,Brc1ccc(-c2n(-c3ccccn3)c3ccccc3[n+]2-c2ccccn2)cc1,76.4% (active)
15,Cc1ccccc1NC(=O)CN1C(=O)N/C(=C\c2cccn2-c2cccc(C(=O)O)c2)C1=O,21.2% (active)
16,COC(=O)c1c(NC(=O)c2ccc(S(=O)(=O)N3CCOCC3)cc2)sc2c1CCN(C(C)C)C2,23.6% (active)
17,CCOC(=O)c1ccc(-n2c(CCC(=O)O)ccc2-c2ccccc2)cc1,-0.54% (inactive)
18,COC(=O)c1ccc(CSc2nncn2N)cc1,1.91% (inactive)
19,Cc1cc(C)c2nc3nc(C)cc(C)c3c(N)c2c1,45.1% (active)
20,COc1ccc(COC[C@H](CC(C)C)N2CCN(C(=O)c3cccc(C(F)(F)F)c3)CCC2=O)cc1,5.45% (inactive)
21,COc1ccc(-n2cc(-c3ccccc3)c3c(=S)nc[nH]c32)cc1,3.57% (inactive)
22,CCOc1ccc(NC(=O)c2cc(C)nc3ccccc23)cc1,1.13% (inactive)
23,COc1ccc2[nH]c3c(C)c4cc[n+](C)cc4c(C)c3c2c1,109% (active)
24,c1ccc2cc3c(NCCN4CCOCC4)ccnc3cc2c1,25% (active)
25,CCOC(=O)CCP(=O)(O)C(O)(c1ccccc1)c1ccccc1,5.44% (inactive)
26,COc1ccc2c(c1)c(=Cc1ccc(N(C)C)cc1)c1cc(-c3ccccc3)[n+](C)n12,73% (active)
27,Cc1ccc(C(=O)Nc2ccc3c(c2)OCO3)cc1S(=O)(=O)N1CCCCC1,5.06% (inactive)
28,CN(C)[C@@H]1C(=O)C(C(N)=O)=C(O)[C@@]2(O)C(=O)C3=C(O)c4c(O)ccc(Cl)c4[C@@H](O)[C@H]3C[C@@H]12,0.76% (inactive)

row,Compound,inhibition
1,CCOC(=O)C1C(=O)OC2(CCCC2)C1C(=O)OCC (stereo not given),1.9% (inactive)
2,COC(=O)c1ccc2nc(-c3cccc(Br)c3)c(Cc3ccc(OC)cc3C)n2c1,8.39% (inactive)
3,COC(=O)[C@]12C[C@H](CC(=O)NCCC(C)C)C(=O)N(CCc3ccc(OC)c(OC)c3)C1=C[C@H](C(C)(C)C)O[C@@H]2C,2.11% (inactive)
4,Cc1cccc(NC(=O)C[C@H]2CC[C@H]3[C@@H](COc4ccc(NC(=O)Nc5ccccc5)cc4C(=O)N3C)O2)c1,8.99% (inactive)
5,C=CC1=C(C(=O)O)N2C(=O)[C@@H](NC(=O)/C(=N\OCC(=O)O)c3csc(N)n3)[C@H]2SC1,104% (active)
6,CN(C)CCNC(=O)c1ccc(Cl)c2cc3ccccc3nc12,68.7% (active)
7,COc1ccccc1C(=O)NNC(=O)CCN1C(=O)/C(=C\c2ccccc2)SC1=S,1.72% (inactive)
8,Cc1cccc(CN2CCN(C3CN(Cc4cn(Cc5cc(C)cc(C)c5)nn4)S(=O)(=O)C3)CC2)c1 (stereo not given),1.92% (inactive)
9,CC(C)Oc1ccc(C2NC(=O)NC2=O)cc1 (stereo not given),6.62% (inactive)
10,CC(=O)c1ccccc1NC(=O)COC(=O)C1COc2ccccc2O1 (stereo not given),-0.13% (inactive)
11,Cc1ccc(Cc2cnc(N)s2)o1,2.75% (inactive)
12,Nc1ccccc1C(=O)NC1CCCCNC1=O (stereo not given),0.65% (inactive)
13,C=CCn1c(=S)[nH]c2scc(-c3ccco3)c2c1=O,27.2% (active)
14,Cc1ccc(-c2ccnc3nc(Sc4ncc(C(F)(F)F)cc4Cl)nn23)cc1,3.6% (inactive)
15,C=CCN(C(=O)[C@@H](CCCC)[C@@H](O)c1ccc(Cl)cc1)c1ccccc1,3.23% (inactive)
16,CCOc1ccc(N(CC(=O)NCCOc2ccccc2OC)S(=O)(=O)c2ccccc2)cc1,2.61% (inactive)
17,COC(=O)c1ccc2nc(C3CCCCC3)c(Cc3cccc(F)c3)n2c1,4.72% (inactive)
18,CO/N=C(/CS(=O)(=O)c1ccc(Br)cc1)c1ccc(OC)cc1,3.47% (inactive)
19,CNC(=O)C[C@H]1C(=O)N(c2ccc(OC)cc2)C[C@@H]1Cc1ccccc1,2.83% (inactive)
20,Cc1ccc(C)c(NC(=O)c2ccc(OC(=O)c3ccco3)cc2)c1,4.94% (inactive)
21,CCOc1cc(-c2noc(CCCC(=O)NC3CCCCC3)n2)ccc1OC,7.12% (inactive)
22,CCOC(=O)c1sc(NC(=O)CCN2CCOCC2)c(C(=O)OCC)c1C,1.01% (inactive)
23,COc1nc(N(C)C)nc(N2CC(=O)N(CCNS(=O)(=O)c3ccc(C)cc3)C2=N)n1,3.06% (inactive)
24,O=c1ccc2c(-c3ccccc3S(=O)(=O)O)c3ccc(O)c(O)c3oc-2c1O,94.4% (active)
25,CC(C)c1nc(CNC(=O)CC2C(=O)NCCN2Cc2cccc(F)c2F)cs1 (stereo not given),1.21% (inactive)
26,COc1ccc(OCc2cc(C(=O)NCC3(C)COC3)no2)c(Cl)c1,-0.36% (inactive)
27,C=C1c2c(Cl)ccc(O)c2C(O)=C2C(=O)[C@]3(O)C(O)=C(C(N)=O)C(=O)[C@@H](N(C)C)[C@@H]3[C@@H](O)C12 (stereo not given in full),7.25% (inactive)
